# Assay results published in ChEMBL document CHEMBL4513149, “CO-ADD screening of MMV (CH) - MMV compounds” (2021).
# Results with a measured potency or affinity are listed apart.
# Tested on: Klebsiella pneumoniae
# Settings: Concentration 20 uM; ASSAY_TEST Inhibition of Bacterial Growth; detection method Absorption (OD600); MEDIA CAMHB; plate type 384well; NBS; CORNING #3640; time 18 hr
row,Compound,Inhibition
1,CN1CCN(S(=O)(=O)c2ccc(-c3ccc4c(Nc5ccc6nn[nH]c6c5)ccnc4c3)cc2)CC1,5.15%
2,CCN(CC)CCCCCCNc1cc(OC)cc2c(C)ccnc12.Cc1ccc(S(=O)(=O)O)cc1,14.1%
3,CN(C(=O)c1cc2c(-c3cncnc3)cccc2[nH]1)c1ccccc1,10.84%
4,OCCc1ccc(Nc2nccc(-c3nnc4ccccn34)n2)cc1,15.28%
5,CN1CCN(c2cc(-c3ccc(F)cc3)nc(-c3ccncc3)n2)CC1,4.2%
6,CCc1ccc([C@@H]2C[C@H](C(F)(F)F)n3ncc(C(=O)NCc4ccc(OC)cc4)c3N2)cc1,2.88%
7,COc1ccc(C2(C(=O)Nc3ccc(Br)cc3)CCCC2)cc1,17.05%
8,O=C(c1ccc(F)cc1)N(CCNc1ccccc1)c1ccccc1,12.15%
9,O=C(Nc1c(O)cccc1-c1nc2c(C(=O)O)cccc2o1)c1cc(-c2ccccc2)on1,-9.4%
10,COc1cccc(OC)c1C(=O)Nc1ccc(Cl)c(-c2nc3ccccc3s2)c1,2.41%
11,c1ccc(-c2[nH]c3ccccc3c2C(c2ccccn2)N2CCCC2)cc1 (stereo unspecified),11.72%
12,CCN(CC)C(=O)N1CCN(C)CC1 [DIETHYLCARBAMAZINE],16.19%
13,COc1ccc(-c2nn(C(C)C)c3ncnc(N)c23)cc1OC,10.07%
14,CC(C)C(NC(=O)Cc1cccc2ccccc12)C(=O)Nc1cccc(C#N)c1 (stereo unspecified),13.86%
15,CC(=O)N1CCc2cc3nc(C)cc(C)c3cc21,14.03%
16,COc1cccc(CC(=O)N2CCC(n3c(C)nc4ccc(F)cc43)CC2)c1,12.2%
17,Cc1nc(-c2cccc(NCc3ccccc3)c2)[nH]c1C,18.74%
18,O=C(Nc1cccc(Cl)c1)c1cnc(N2CCN(c3ccncc3)CC2)c(Cl)c1,13.15%

row,Compound,Inhibition
1,CCCCOC(=O)Nc1cc2nc(C3CCCCC3)[nH]c2cc1N1CCCC1,3.91%
2,O=C(Nc1cnc2ccccc2c1)c1cccc(-n2cnnn2)c1,8.59%
3,FC(F)(F)c1cccc(-c2nc3c(NCc4ccncc4)nccc3[nH]2)c1,6.33%
4,CC[C@H](CO)NCCN[C@H](CC)CO.Cl.Cl,9.73%
5,COc1ccccc1CNC(=O)c1cc(C2CC2)nc2c1cnn2C(C)C,8.65%
6,COc1ccc(-c2cnc3ccc(NCc4ccc(S(N)(=O)=O)cc4)nn23)cn1,16.22%
7,O=[N+]([O-])c1cn2c(n1)OC[C@@H](OCc1ccc(OC(F)(F)F)cc1)C2 [PRETOMANID],14.31%
8,CNC(=O)CNc1nc(-c2ccccn2)nc2scc(-c3ccccc3)c12,15.46%
9,O=C(C(Cc1c[nH]c2ccccc12)NS(=O)(=O)c1ccc(Cl)cc1)N1CCCCC1 (stereo unspecified),4.11%
10,N=C(N)c1ccc(-c2cc(-c3ccccc3)on2)cc1,18.39%
11,CC(C)(C)n1nc(Cc2cccc3ccccc23)c2c(N)ncnc21,2.54%
12,CN1CCN(c2nccc3nc(-c4ccc(F)c(F)c4)[nH]c23)CC1,17.85%
13,Cc1cc(C)n2nc(C(=O)Nc3cc(C(F)(F)F)ccc3N3CCOCC3)nc2n1,15.61%
14,COc1ccc(N(CCc2cccc(C)n2)C(=O)C2CCCCC2)cc1,6.26%
15,Cl.NCC(c1cccs1)S(=O)(=O)c1ccccc1 (stereo unspecified),-0.58%
16,COC(=O)c1c(NC(=O)c2cc3ccccc3oc2=O)sc2c1CCN(Cc1ccccc1)C2,12.75%
17,CN(C)CCNC(=O)N1CCCN(c2ncnc3cc(-c4ccccc4)sc23)CC1,15.92%
18,CCOc1ccc2cc(-c3nn(C(C)(C)C)c(N)c3C(N)=O)cnc2c1.Cl,13.27%
